Results from PubChem BioAssay (NCI).
This is part of a sample that, as a whole, favours compounds with a hit. Of some 83,000 tested, about 20% had one in any assay.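 48-hour exposure, single concentration, 96-well plates; percent growth endpoint where 0 means no net growth. Active: below 10.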 Values without a mark were called inactive. The source made the active and inactive calls.

Columns and labels:
Experiment in all cases: NCI-60 one-dose screen, 48 h (100 = growth as untreated, 0 = no growth, -100 = all killed)
Conditions in all cases: 10 µM unless noted
DU-145 prostate = tested on: DU-145 prostate
K-562 leukemia = tested on: K-562 leukemia
MALME-3M melanoma = tested on: MALME-3M melanoma
MDA-MB-231 breast = tested on: MDA-MB-231 breast
SF-268 CNS = tested on: SF-268 CNS
SF-295 CNS = tested on: SF-295 CNS
SF-539 CNS = tested on: SF-539 CNS
UACC-257 melanoma = tested on: UACC-257 melanoma
M14 melanoma = tested on: M14 melanoma
HCT-15 colon = tested on: HCT-15 colon
HT29 colon = tested on: HT29 colon
SNB-75 CNS = tested on: SNB-75 CNS
SNB-19 CNS = tested on: SNB-19 CNS
U251 CNS = tested on: U251 CNS
PC-3 prostate = tested on: PC-3 prostate
SK-MEL-5 melanoma = tested on: SK-MEL-5 melanoma
UACC-62 melanoma = tested on: UACC-62 melanoma
LOX IMVI melanoma = tested on: LOX IMVI melanoma
SK-MEL-28 melanoma = tested on: SK-MEL-28 melanoma

Row | Structure (SMILES) | growth (DU-145 prostate) | growth (K-562 leukemia) | growth (MALME-3M melanoma) | growth (MDA-MB-231 breast) | growth (SF-268 CNS) | growth (SF-295 CNS) | growth (SF-539 CNS) | growth (UACC-257 melanoma) | growth (M14 melanoma) | growth (HCT-15 colon) | growth (HT29 colon) | growth (SNB-75 CNS) | growth (SNB-19 CNS) | growth (U251 CNS) | growth (PC-3 prostate) | growth (SK-MEL-5 melanoma) | growth (UACC-62 melanoma) | growth (LOX IMVI melanoma) | growth (SK-MEL-28 melanoma)
1 | COc1ccc(NS(=O)(=O)c2ccc(C)cc2)c([N+](=O)[O-])c1 | 111% | 93.2% | 96.2% | 96% | 101% | 110% | 110% | 98.7% | 109% | 107% | 107% | 105% | 102% | 93.3% | 97.5% | 96.8% | 86% | 95.2% | 107%
2 | O=C1Nc2c(ccc(Cl)c2Cl)/C1=C/c1ccc([N+](=O)[O-])cc1 | 108% | 89.5% | 84.4% | 94.2% | 93.3% | 76.7% | 95.4% | 72% | 104% | 89.4% | 99.2% | 95.9% | 81.3% | 92.3% | 95.3% | 99.6% | 102% | 89.5% | 111%
3 | COc1ccc(C(=O)/C=C/c2c(OC)cc(OC)cc2OC)c(OC)c1 | 18.3% | 18.5% | 3.17% (active) | 44.4% | 36.5% | 11.3% | 8.25% (active) | 28.9% | 4.81% (active) | 5.27% (active) | 1.7% (active) | 8.7% (active) | 33.6% | 15.5% | 6.39% (active) | -5.47% (active) | 11.9% | 27.3% | 56.8%
4 | CN1CCN(C(=O)OCc2nc3c(N4CCOCC4)nc(-c4ccccc4)nc3n2C)CC1 | -83.5% (active) | 2.72% (active) | -93.9% (active) | -86.2% (active) | -50.2% (active) | 47.9% | -99.6% (active) | -49.5% (active) | -73.5% (active) | -59.9% (active) | -29.1% (active) | -6.43% (active) | 30.3% | -54.2% (active) | -62.3% (active) | -96.7% (active) | -95.9% (active) | -91.4% (active) | -95.5% (active)
5 | COc1cc(NCCCN(CC(C)C)C2CCCC2)c2ncccc2c1 | 83.4% | 39.2% | 92.1% | 74.8% | 87.5% | 87.4% | 88.8% | 89.4% | 85.7% | 63.6% | 71.8% | 71% | 84.6% | 76.6% | 59.4% | 72.2% | 73.6% | 58.7% | 71.2%
6 | COc1ccc(-c2nc(N/N=C/c3c[nH]c4ccccc34)nc(N3CCOCC3)c2C#N)cc1 | 79.7% | 38% | 80.3% | 72.4% | 95.5% | 68.2% | 67.6% | 21.4% | 88.5% | 44.1% | 51.4% | 61.6% | 109% | 58.7% | 74.3% | 101% | 106% | 102% | 41.3%
7 | CC1(c2ccccc2)NC(=O)N(CC(=O)Nc2cccc(I)c2)C1=O (centres undefined) | 106% | 91.7% | 75.3% | 75% | 89.7% | 94% | 89.9% | 84.9% | 102% | 92.9% | 95.9% | 66.8% | 84.7% | 88.7% | 67.9% | 31.1% | 74% | 93.8% | 93%
8 | CCCCc1ccc(Nc2nnc(SCC(=O)NC(=O)NCC)s2)cc1 | 104% | 91.6% | 97.2% | 88.1% | 92.4% | 110% | 96.4% | 113% | 107% | 99.9% | 103% | 83% | 119% | 96% | 91% | 103% | 78.2% | 94.1% | 105%
9 | CC1(C)[C@H](O)CC[C@]2(C)[C@@H]1CC[C@@]13C[C@@H](CC[C@H]12)[C@@](O)(CO)C3 | 117% | 104% | 111% | 114% | 108% | 103% | 106% | 107% | -30.7% (active) | 105% | 112% | 102% | 99.7% | 108% | 111% | 101% | 105% | 103% | 108%
10 | Nc1nnc2cc(Cl)ccc2n1 | 105% | 83.9% | 126% | 96.9% | 112% | 140% | 111% | 127% | 113% | 94.2% | 119% | 91.6% | 104% | 98.4% | 77% | 102% | 93.1% | 87.9% | 114%
11 | Cc1nc2sc(C(=O)Nc3cccc(Br)c3)c(N)c2cc1C(=O)c1ccc(C(F)(F)F)cc1 | 69.3% | 84.2% | 81% | 63.8% | 79.4% | 67.7% | 56.5% | 95.2% | 69.2% | 88.1% | 90.3% | 55% | 82.3% | 58.7% | 70.2% | 91% | 82.7% | 73.3% | 92.1%
12 | NC(=O)c1cccc(-c2ccccc2N2CCCCC2)c1 | 99.8% | 85.1% | 80.8% | 100% | 94% | 89.4% | 97.8% | 99.3% | 94.6% | 101% | 95.2% | 99.7% | 93% | 98.3% | 83.9% | 100% | 85% | 98.5% | 98.6%
13 | CCN(CC)CCCC(Nc1c2ccc(Cl)cc2nc2ccc(OC)cc12)c1ccc(Cl)cc1 (centres undefined) | 23.8% | -58.2% (active) | -82.3% (active) | -59.1% (active) | 14.2% | -85.7% (active) | -90.9% (active) | -86.7% (active) | -89% (active) | -54.7% (active) | -49.6% (active) | 16.7% | 6.15% (active) | -85.9% (active) | 33.6% | -93.7% (active) | -70.6% (active) | -83.3% (active) | -88.7% (active)
14 | O=C1Nc2c(ccc(Cl)c2Cl)/C1=C/c1ccc(O)cc1 | 119% | 91.9% | 108% | 88.7% | 89.1% | 87.6% | 98.3% | 102% | 100% | 90.8% | 94.7% | 56.7% | 68.8% | 83.8% | 98.1% | 87.1% | 76.7% | 63.7% | 123%
15 | COc1cc(/C=N/NC(=O)c2ccccc2Nc2cccc(C(F)(F)F)c2)ccc1O | 89.7% | 77.9% | 106% | 71.6% | 81.5% | 93.5% | 105% | 23.8% | 73.9% | 86.1% | 113% | 107% | 84.2% | 87.8% | 80.9% | 58.8% | 78.7% | 76.3% | 104%
16 | CCCCCCCCCCCCC1CCC/C=C\CCC(=O)O1 (centres undefined) | 115% | 101% | 108% | 99.3% | 101% | 103% | 104% | 119% | 95.2% | 101% | 102% | 84.6% | 101% | 110% | 87% | 104% | 101% | 105% | 118%
